In PubChem BioAssay AID1851 (National Center for Advancing Translational Sciences (NCATS), 2009):
About 5,700 (36%) of roughly 16,000 compounds were called active. Another 24% or so got no clear call; they are omitted. The list shows a part of the results. Unmarked numbers belong to inactive results. Calls follow the shape of the dose curve; as a rule, active = well fitted curve in the direction sought with a large enough effect; inconclusive = small, poorly fitted or top-dose-only effect, or effect the other way; inactive = no such curve, though single readings can be large or run the other way.

These compounds were tested against Cytochrome P450 1A2 (Homo sapiens) (UniProt P05177) (assay: Cytochrome panel assay with activity outcomes). Details: recombinant CYP, pro-luciferin dealkylation, luminescence, p450-cyp1a2; series mostly up to 57.1 µM; activity, negative = inhibition: at the top concentration.
% is scaled to controls: 0 for no effect and ±100 for the full control effect.

Sequence of Cytochrome P450 1A2 (Homo sapiens) (P05177 whole entry, looked up): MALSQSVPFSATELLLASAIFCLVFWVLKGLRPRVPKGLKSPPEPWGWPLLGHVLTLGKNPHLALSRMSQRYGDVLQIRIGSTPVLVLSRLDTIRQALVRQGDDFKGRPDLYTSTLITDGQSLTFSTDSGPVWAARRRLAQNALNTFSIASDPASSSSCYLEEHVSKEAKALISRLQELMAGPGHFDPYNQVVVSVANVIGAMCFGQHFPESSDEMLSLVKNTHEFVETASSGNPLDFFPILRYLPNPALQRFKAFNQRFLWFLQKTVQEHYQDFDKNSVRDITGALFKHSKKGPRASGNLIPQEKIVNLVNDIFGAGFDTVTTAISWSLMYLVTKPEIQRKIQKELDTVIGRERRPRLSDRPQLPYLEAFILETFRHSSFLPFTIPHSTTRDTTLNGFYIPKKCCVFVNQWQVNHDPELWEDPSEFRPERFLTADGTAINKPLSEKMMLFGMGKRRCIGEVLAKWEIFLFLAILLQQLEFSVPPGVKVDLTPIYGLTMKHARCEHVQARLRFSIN

SMILES	activity, negative = inhibition	AC50
CS(=O)(=O)N1CCC2(CC1)CN(c1ncccn1)C2	16.3%	
O=C1OC2CC3CC1CC(O)(C3)C2 (stereo not given)	-7.13%	
COC(=O)C1Cc2c([nH]c3ccccc23)CN1 (stereo not given)		0.398 µM (active)
Cn1c(=O)c2[nH]c(CCCCc3nc4c([nH]3)c(=O)n(C)c(=S)n4C)nc2n(C)c1=S	-13.8% [at 2.29 µM]	
NC(=O)C1CCN(C(=O)OCc2ccccc2)CC1	-5.7%	
C=CCNc1sc(C(=O)c2ccc(C)cc2)c(N)c1C#N		1.78 µM (active)
CCc1c2c(nc3cccc(OC)c13)OC(CC)C2 (stereo not given)		2 µM (active)
Cn1cccc1C(=O)N1CCC[C@@]2(CCN(c3ccncc3)C2)C1		12.6 µM (active)
O=C(Cc1ccc2c(c1)CCCC2)Nc1ccccc1Br		11.2 µM (active)
COCCn1c(=O)cnc2cnc(Nc3cccc(OC)c3)nc21		0.794 µM (active)
CC1CCN(CC[C@@H]2CCCN2S(=O)(=O)c2cccc(O)c2)CC1	-10.4%	
CCN1CCCC1CNC(=O)C(=O)Nc1ccc(OC)cc1 (stereo not given)	-24.6%	
CCCC/C=C/C(NC(=O)c1cccs1)c1ccccc1 (stereo not given)		1.58 µM (active)
CN(C)C[C@H]1CCC2=C(C1=O)C(c1ccc(Cl)c(Cl)c1)C1=C(CC[C@H](CN(C)C)C1=O)O2	-2.04% [at 2.29 µM]	
OC[C@@H]1O[C@@H](n2cnc3c(SCc4ccccc4)ncnc32)[C@@H](O)[C@H]1O	-17.2% [at 2.29 µM]	
CSC(=NC#N)N1CCN(c2ccc(Cl)cc2)CC1		4.47 µM (active)
CN/C(=C\[N+](=O)[O-])NCCSCc1csc(CN(C)C)n1	-4.81% [at 25.6 µM]	
Cc1ccc([N+](=O)[O-])cc1NC(=S)NC(=O)CC(C)(C)C		2 µM (active)
COc1cc(CNC2CCCC2)cc(Cl)c1OCc1ccccc1Cl		0.708 µM (active)
O=C(c1cc(-c2ccc(Cl)cc2Cl)on1)N1CCN(C(=O)c2ccco2)CC1		15.8 µM (active)
CN(CCCNC(=O)C1CCC(=O)N1Cc1ccccc1Cl)c1ccccc1 (stereo not given)	-7.82%	
COc1cccc(-c2noc(-c3cccnc3)n2)c1		2.82 µM (active)
CCN1CCN(C(c2ccccn2)c2c(NC(=O)c3ccccc3)sc(C)c2C)CC1 (stereo not given)	-13.5%	
O=C1CC[C@H](N2C(=O)c3ccccc3C2=O)C(=O)N1	-5.92% [at 25.6 µM]	
CC(=O)NCCNc1ncncc1-c1ccccc1C(F)(F)F	-19.2%	
